IL-1B inflam inh: inflammasome signaling inhibition, IL-1 beta readout; THP-1 LPS/ATP IL-1B secretion, AlphaLISA, 16 h; stronger effect = lower value; activity change, % at 57.5 µM; 360,000 compounds, 4.7% hits; AID 743279; in the data active = activity change below about -50%; inconclusive = mostly about -30% to -49%
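Secreted IL-1B measured by AlphaLISA bead assay after 16 h compound exposure of THP-1 cells; compounds (final up to 57.5 uM) added 1 h before LPS (250 ng/mL) and ATP (1.25 mM) stimulation; lower signal means less secretion.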
TGFb inhibitor: blocks TGF-b signaling | AID 588855 | Potency, µM (series often up to 46.1 µM), hits mostly inhibitors | HepG2 CAGA-GFP TGF-b/SMAD3 reporter, GFP fluorescence, 18 h; TGF-beta stimulated, 500 pg/mL final | 410,000 compounds, 1.2% hits; also: nearly all actives have a fitted effect of over 65% in size
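TGF-beta reporter screen: HEPG2 CAGA-GFP, 1% FBS, 500 pg/mL TGF-beta final, 18 h; per-cell GFP summed per well; curves fitted and categorized by class.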
TDP1 block: TDP1 (human) enzyme inhibition. Potency, µM (top dose mostly 130 µM), usual class: inhibitors. AID 485290. recombinant TDP1, AlphaScreen DNA substrate cleavage. Q9NUW8. 350,000 compounds, 0.28% hits; also: nearly all actives have a fitted effect of over 40% in size
Target sequence (Q9NUW8 whole entry, looked up): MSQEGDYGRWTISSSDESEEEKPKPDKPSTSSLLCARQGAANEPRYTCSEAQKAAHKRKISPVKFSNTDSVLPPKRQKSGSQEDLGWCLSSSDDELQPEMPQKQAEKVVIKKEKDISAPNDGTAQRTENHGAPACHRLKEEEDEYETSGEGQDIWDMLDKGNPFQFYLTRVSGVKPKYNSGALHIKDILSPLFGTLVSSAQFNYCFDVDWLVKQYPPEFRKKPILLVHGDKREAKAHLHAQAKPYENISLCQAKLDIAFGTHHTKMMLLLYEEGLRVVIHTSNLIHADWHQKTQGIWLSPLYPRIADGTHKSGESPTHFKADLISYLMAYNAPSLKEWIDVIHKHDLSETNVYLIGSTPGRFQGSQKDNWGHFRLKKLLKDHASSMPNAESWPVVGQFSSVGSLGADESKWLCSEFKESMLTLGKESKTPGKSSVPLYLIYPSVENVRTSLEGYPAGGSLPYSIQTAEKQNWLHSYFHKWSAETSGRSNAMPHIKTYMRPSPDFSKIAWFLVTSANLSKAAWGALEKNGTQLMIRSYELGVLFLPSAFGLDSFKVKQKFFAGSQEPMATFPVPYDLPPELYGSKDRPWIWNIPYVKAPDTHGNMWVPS
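Compounds were preincubated with Tdp1 (1 nM final) for 15 min at room temperature before substrate (15 nM final) started a 5 min reaction; beads (10 ug/ml final) were then added for 10 min before AlphaScreen detection.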
HepG2 viability: HepG2 cytotoxicity, counter-screen for TGF-b inhibitors | HepG2 CAGA-GFP viability, ATP luminescence, 18 h | Potency, µM (series often up to 46.1 µM), actives largely listed as cytotoxic | 410,000 compounds, 0.76% hits
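CellTiter-Glo luminescence gave cytotoxicity after 18 hours at 37 degrees C. The cells were HepG2 CAGA-GFP in 1% FBS DMEM, stimulated with 500 pg/mL TGF-beta after compound addition. %Activity was normalised to no-cell wells (complete cell-killing) and DMSO (no toxicity), and curves were fitted and classified.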
TDP1 cell CPT: DT40-hTDP1 cell growth loss with CPT | chicken DT40 Tdp1-/-;hTDP1 cells + 20 nM CPT, ATP luminescence, 48 h | Potency, µM (top dose mostly 46.2 µM), actives largely listed as inhibitors | 420,000 compounds, 12% hits; also: nearly all actives have a fitted effect of over 55% in size
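Cell growth measured by CellTiter-Glo luminescence after a minimum 48 h, 37 C compound exposure with 20 nM CPT in Tdp1-knockout DT40 cells stably expressing hTDP1, seeded 400/well; qHTS titration format.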
TDP1 cell noCPT: qHTS for Inhibitors of human tyrosyl-DNA phosphodiesterase 1 (TDP1): qHTS in cells in absence of CPT; 420,000 compounds, 15% hits; Potency, µM (highest dose often 46.2 µM), actives largely listed as inhibitors; DT40 Tdp1-/- hTDP1 cells, no CPT, ATP luminescence, 48 h; also: nearly all actives have a fitted effect of over 55% in size
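Cells were dispensed at 400 per well, compounds added by pin tool, plates incubated ≥48 hr at 37 °C, then CellTiter-Glo added for 30 min at room temperature before luminescence reading. Line: DT40 Tdp1-/- complemented with hTDP1; camptothecin omitted.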
Numbers stand for hits; . = inactive; ? = inconclusive; / = no result shown; [ ] = another dose, or the depositor's remark. Shown are actives, neighbours in structure and some others; about 19% of the full set was active somewhere. Unless noted, calls follow the shape of the dose curve; as a rule, active = well fitted curve in the direction sought with a large enough effect; inconclusive = small, poorly fitted or top-dose-only effect, or another doubt; inactive = no such curve, though single readings can be large; an effect the other way counts as inactive or inconclusive.

SMILES | IL-1B inflam inh | TGFb inhibitor | TDP1 block | HepG2 viability | TDP1 cell CPT | TDP1 cell noCPT
Cc1cc(NC(=O)COC(=O)c2oc3c(ccc4ccccc43)c2C)no1 | . | . | . | . | ? | 16.4µM
Cc1ccc(S(=O)(=O)N2C[C@@H]3CCCC[C@@H]3[C@@H](C)[C@H]2CC(=O)c2ccccc2)cc1 | . | . | / | . | 15µM | 13µM
CC(C)C[C@H](NC(=O)c1nc[nH]c1C(=O)NCc1ccc(CNC(=O)OC(C)(C)C)cc1)C(=O)OC(C)(C)C | . | ? | / | . | 26µM | 16µM
CCn1ccc2cc(S(=O)(=O)N3CCC(C(=O)NCc4ccc(F)cc4)CC3)ccc21 | / | ? | . | . | ? | ?
COc1cc(OC)cc(C(=O)Nc2cc(-c3nc4cccnc4s3)ccc2C)c1 | / | . | . | . | ? | 10µM
COc1cc(C2C(C#N)=C(N)OC3=C2C(=O)CCC3)cc2c1OCO2 (centres undefined) | . | . | / | . | . | .
COc1ccc(C(=O)N2CCN(C(=O)COc3ccccc3)CC2)cc1OC | / | . | / | . | / | /
COC(=O)C1=C(C)NC(=O)/C1=C\c1cc(C)n(-c2ccccc2F)c1C | -114 | . | / | . | . | ?
Cn1c(=O)c2cc(NC(=O)Cc3ccccc3F)ccc2n1Cc1ccc(Cl)cc1 | ? | . | / | . | ? | ?
Cc1ccc(C(c2c(O)cc(C)n(Cc3ccco3)c2=O)N2CCC(C)CC2)cc1 (centres undefined) | / | ? | . | . | . | .
Nc1c(S(=O)(=O)c2ccccc2)c2nc3ccccc3nc2n1Cc1ccco1 | . | . | . | . | 18µM | ?
CC(C)NC(=O)N1CCCC2(CCN(S(=O)(=O)c3ccccc3)CC2)C1 | / | / | / | / | . | .
Cc1c(Cl)cccc1N=C1SCCN1C(=O)CN1C(=O)NC2(CCCC2)C1=O | . | ? | . | . | ? | 18µM
CCOC(=O)c1nn(-c2ccc(F)cc2)c(C)c1C(C)=O | . | . | . | . | . | .
C[C@H]1CN=C(Nc2ccccc2)N1CCC1CCCC1 | . | . | / | . | ? | 23µM
COc1ccc(N(CC(=O)NCCSCc2ccccc2Cl)S(C)(=O)=O)cc1Cl | . | . | . | . | 12µM | ?
Cn1c(=O)c2nc(-c3ccccc3)c(-c3ccccc3)nc2n(C)c1=O | . | . | / | . | ? | 21µM
CCOC(=O)c1[nH]c2ccccc2c1NC(=O)c1ccccc1F | / | . | . | . | ? | ?
CCOC(=O)C1=C(CS(=O)(=O)c2ccc(C(C)(C)C)cc2)NC(=O)NC1c1cccc(OC)c1 (centres undefined) | / | ? | . | . | 16.4µM | 16.4µM
COc1cc(C)c(Cl)cc1S(=O)(=O)n1cnc(C)c1 | . | . | . | . | . | .
CCc1nc2ccccc2c(=O)n1NC(=O)c1c(O)c2ccccc2n(CC)c1=O | . | . | . | . | ? | ?
CCCc1nnc(NC(=O)c2c(O)c3cccc4c3n(c2=O)CCC4)s1 | / | . | . | . | 3.5µM | 0.79µM
COc1nc(NCCO)nc(Nc2cc(Cl)ccc2OC)n1 | . | . | / | . | . | .
Cc1cccc(C)c1NC(=O)CN1CCN(C(=O)CCC(=O)N2CCC(c3ccccc3)=N2)CC1 | . | . | / | . | . | .
COc1cc2nc(NCCc3ccccc3)n3nc(-c4cccnc4)nc3c2cc1OC | / | . | . | . | . | .
SMILES | IL-1B inflam inh | TGFb inhibitor | TDP1 block | HepG2 viability | TDP1 cell CPT | TDP1 cell noCPT
CC12CC[C@@H]3c4ccc(OS(=O)(=O)O)cc4CC[C@H]3C1CCC2=O (some centres undefined) | / | / | .[21 µM] | / | / | /
Cc1csc(NC(=O)CSc2ccc(-c3ccccn3)nn2)n1 | . | . | . | . | ? | 26µM
COc1ccc(NC(=O)c2ccc3c(c2)c(C)c(C)n3Cc2ccc(F)cc2)c(OC)c1 | / | . | . | . | 18µM | 21µM
COc1ccc(-c2noc(CCC(=O)NC3CCCCCC3)n2)cc1OC | . | . | / | . | ? | ?
Cc1cc(O)c2c(O)c3c(O)cccc3cc2c1 | / | / | / | / | . | .
CCC(=O)C1CCCN(C(=O)CCc2nnc(C3(c4ccc(Cl)cc4)CCC3)o2)C1 (centres undefined) | . | ? | . | . | 23µM | ?
Cc1ccc(O)c(Nc2nc3ccccc3c3nncn23)c1 | / | . | . | . | ? | 9.2µM
Cc1onc(-c2ccccc2Cl)c1C(=O)O/N=C(\N)c1cccc([N+](=O)[O-])c1 | -62 | . | / | . | 23µM | 23µM
CCN(C(=O)c1c(C)oc2ncnc(N3CCCCC3)c12)c1cc(C)ccc1C | / | . | . | . | ? | 18µM
Cc1ccc(NC(=O)Cn2c(O)c(N=NS(=O)(=O)c3ccc(C)cc3)c3ccccc32)cc1 | . | . | . | . | ? | 15µM
O=C(NCc1cccnc1)C(=O)NCC(c1cccnc1)N1CCN(c2ccccc2F)CC1 (centres undefined) | / | . | . | . | ? | ?
Cc1c(C(=O)NCCCN2CCOCC2)sc2ncnc(N3CCN(c4ccccc4)CC3)c12 | ? | . | . | . | 16µM | 21µM
Cc1[nH]c(C(=O)N/N=C/c2ccc(C(=O)O)cc2)c(C)c1C(=O)N/N=C/c1ccc(C(=O)O)cc1 | . | . | . | . | . | .
CC(=O)c1cc2c(cc1NC(=O)c1cc(C)nn1-c1ccccc1)OCO2 | . | . | . | . | 5.17µM | 3.66µM
Cn1ccc2cc(-c3csc(N4CCC(C(N)=O)CC4)n3)ccc21 | / | . | . | . | / | /
CC1(C)Cc2c(sc(NC(=O)COc3ccc(Cl)cc3)c2C(N)=O)C(C)(C)N1 | . | . | . | . | ? | .
Cc1ccc2c(c1)N(C)/C(=C/c1cccc[n+]1CCO)S2 | ? | . | / | . | 1.64µM | 1.16µM
COc1ccc(-c2nn(-c3ccccc3)cc2C(=O)NC(=S)N2CCOCC2)cc1OC | . | . | . | . | ? | ?
Cc1ccc(C2c3[nH]c4ccccc4c3C[C@H]3C(=O)N(c4ccccc4C(=O)NCCN4CCOCC4)C(=O)N23)cc1 (some centres undefined) | . | . | / | . | . | .
Cc1nn(Cc2ccccc2Cl)c(C)c1C(=O)N(C)CC(=O)Nc1cccc(F)c1 | . | . | . | . | ? | 16µM

Assay outcomes from PubChem BioAssay.
